F508del corr = CFTR F508del correction in bronchial cells | CFBE cells, YFP halide quenching; stimulated with forskolin plus potentiator P3; % fluorescence drop versus neutral controls | actives 0.36% (n = 350,000) | AID 720511 | activity (quench increase), % at 7.58 µM;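 active means mean added fluorescence quench of at least 8% versus neutral control, with both replicates also reaching 8%; inconclusive means only one of the mean or replicate conditions met; inactive means mean below 8% and not both replicates reaching 8%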;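 further: cells transiently co-express mutant CFTR-F508del with the halide-sensitive YFP; corrector assay measuring rescue of mutant channel to the surface after 24 h compound exposure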
Vif imaging = inhibitors of HIV Vif. HEK293T cells, Vif self-association by quenched fluorescence, imaging, 24 h. inhibition, % at 7.49 µM. actives 0.35% (n = 340,000). AID 602346; in the data active means inhibition above about 50%, passing the limit was not always enough; inconclusive means no clear call, values can overlap the other calls; inactive means below about 31%
FGF22 binding-1 = shifts melting point of recombinant human FGF22; Q9HCT0; recombinant FGF22 thermal shift, SYPRO orange fluorescence; percent of sucrose octasulfate shift, DMSO zero; activity (Tm shift, normalised), % at 9.99 µM; actives 1.5% (n = 340,000); AID 651658;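 active means mean Tm shift, scaled 0 neutral to 100 positive control, at about 1.3% or above, every replicate too, limit read from the data; inconclusive means no clear call, values can overlap the other calls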
Target sequence (Q9HCT0 whole entry, looked up): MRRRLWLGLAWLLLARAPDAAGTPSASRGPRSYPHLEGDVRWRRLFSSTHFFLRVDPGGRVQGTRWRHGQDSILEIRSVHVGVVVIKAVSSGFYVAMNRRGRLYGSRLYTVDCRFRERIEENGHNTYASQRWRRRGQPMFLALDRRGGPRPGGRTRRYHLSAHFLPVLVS
FGF22 binding-2 = binders of human FGF22 by thermal shift; shares compounds with FGF22 binding-1; recombinant FGF22 thermal shift, SYPRO orange fluorescence; thermal shift activity, °C (ΔTm) at 38 µM; actives 2% (n = 1,000); AID 720646;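 active means fitted rise in melting shift crosses a set limit at or below the top valid dose tested; inconclusive means flat fit at mid-level activity, or a poor quality fit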
FGF22 TSA = binds human FGF22 shifting its melting temperature; 50 tested, under 10 active; shares compounds with FGF22 binding-1; Thermal shift assay, SYPRO orange, melting temperature shift; Tm shift (activity), % at 38 µM;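 active means compounds whose fitted dose curve of melting temperature shift rises past a set threshold within the tested doses; inconclusive means flat curve at moderate activity, or poor curve fit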
SYPRO no-protein = shows thermal shift signal without protein, FGF22 counter-screen; compound-only SYPRO orange thermal shift counter-screen, no protein; AC50, µM (series often up to 38 µM); shares compounds with FGF22 binding-1; actives 2% (n = 1,000);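 active means rising signal whose fitted curve reaches the 0.54 level within the top valid dose, showing a melting point, actives reach about 13 µM in these data; inactive means the rest, including activity in the opposite direction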; further: value is where the raw curve crosses a fixed level and not half-maximal
The depositor's hits bear a star; i = inactive; ? = inconclusive; nt = no result given; [ ] = dose if it differs, or a comment. A selection: hits, their analogues and other compounds. The true share with any hit is near 1.7%.

SMILES | F508del corr | Vif imaging | FGF22 binding-1 | FGF22 binding-2 | SYPRO no-protein | others
O=C(Nc1cccc(F)c1)N1C[C@@H]2[C@H](c3ccccc31)[C@H](CO)N2C(=O)c1cccnc1 | -5.0 | nt | 1.4* | 0.195[42 µM] | i
O=C(NC1CCCC1)[C@@H]1[C@@H](CO)[C@@H]2Cn3c(ccc(-c4ccncc4)c3=O)[C@@H]2N1CCc1ccccc1 | 2.3 | nt | 0.0 | nt | nt
CC(C)NC(=O)N[C@@H]1CC[C@@H](CCNS(=O)(=O)c2ccc(F)cc2)O[C@@H]1CO | -3.1 | nt | -0.1 | nt | nt
COc1ccc(C2c3cc4c(cc3OC(NNC(N)=O)C2C)OCO4)cc1 (configuration not stated) | 2.1 | -15.9 | -0.3 | nt | nt
CN(C)c1cccc(C(=O)NNC(=S)NC2CC3CCC2C3)c1 (configuration not stated) | -0.5 | 14.5 | 42.3 | nt | nt
NS(=O)(=O)c1ccc(CCNC(=O)CN2CCN(c3ccccc3F)CC2)cc1 | nt | -2.9 | -0.1 | nt | nt
Cc1cc(NC(=O)Nc2ccc3c(ccn3C)c2)sn1 | nt | 0.9 | 2.8* | 0.141 | i | FGF22 TSA=0.0
O=C(C[C@H]1CC[C@H]2[C@@H](COC[C@@H](O)CN2Cc2ccccc2)O1)NCCCN1CCOCC1 | 2.9 | nt | 0.0 | nt | nt
Cc1ccc(C(=O)NNC(=O)c2ccc(NS(=O)(=O)c3cccs3)cc2)s1 | -0.9 | nt | 0.2 | nt | nt
C[C@H]1CN([C@@H](C)CO)C(=O)c2cc(NC(=O)CCN3CCOCC3)ccc2O[C@@H]1CN(C)Cc1ccc(C(=O)O)cc1 | -3.2 | nt | -0.1 | nt | nt
NS(=O)(=O)c1cccc(NC(=O)c2ccc(NS(=O)(=O)c3cccc([N+](=O)[O-])c3)cc2)c1 | -1.0 | 2.9 | 3.1* | 0.27 | i
O=C(COC(=O)c1ccc(Cl)nc1)Nc1cc(S(=O)(=O)N2CCOCC2)ccc1Cl | 3.7 | -1.0 | 0.1 | nt | nt
O=C(c1cccc(F)c1)N1C[C@H]2[C@@H](c3ccccc31)[C@@H](CO)N2C(=O)c1ccccn1 | 2.2 | nt | 3.3* | -0.048[42 µM] | i
O=C(Nc1ccc(S(=O)(=O)NCc2ccccc2)cc1)c1ccccc1[N+](=O)[O-] | nt | 3.0 | 2.4* | 0.029 | i
CN=C1NN=C(c2cc(C)n(-c3c(C)n(C)n(-c4ccccc4)c3=O)c2C)CS1 | -2.0 | 14.0 | 1.6* | 0.126 | i
COc1ccc(S(=O)(=O)N(C)C[C@@H]2Oc3c(NS(=O)(=O)c4ccc(C)cc4)cccc3C(=O)N([C@H](C)CO)C[C@@H]2C)cc1 | -1.2 | nt | 1.3* | -0.004[42 µM] | i
CCCC#Cc1cnc2c(c1)C(=O)N([C@H](C)CO)C[C@@H](C)[C@@H](CN(C)Cc1ccncc1)O2 | nt | nt | -0.1 | nt | nt
CN1CCn2cnc(C(=O)NCc3ccccc3)c2C1=O | 1.4 | -16.4 | 0.2 | nt | nt
O=[N+]([O-])c1ccc(Cl)c(S(=O)(=O)Nc2ccc(-c3ccc(N4CCOCC4)nn3)cc2)c1 | -1.7 | 2.7 | 0.0 | nt | nt
CC(=O)N(C)C[C@@H]1Oc2cc(C#Cc3ccncc3)ccc2S(=O)(=O)N([C@@H](C)CO)C[C@@H]1C | 1.6 | nt | 0.6 | nt | nt
CO[C@@H]1CN(C)C(=O)c2cc(NS(=O)(=O)c3ccccc3Cl)ccc2OC[C@@H](C)NC[C@@H]1C | -6.2 | nt | 0.0 | nt | nt
CC(=O)N(C)C[C@H]1Oc2ncc(C#C[C@H](C)O)cc2C(=O)N([C@@H](C)CO)C[C@@H]1C | 2.4 | nt | 3.6* | -0.132 | i
C[C@H](CO)N1C[C@H](C)[C@@H](CN(C)C(=O)Nc2ccc3c(c2)OCO3)Oc2c(NS(=O)(=O)c3cccs3)cccc2C1=O | -2.1 | nt | -0.1 | nt | nt
O=C(Nc1ccc(F)c(Cl)c1)C1CCCN(C2=NS(=O)(=O)c3ccccc32)C1 (configuration not stated) | 2.5 | 0.5 | 30.8* | 0.254 | i
COc1cccc(-c2ccc3c(c2)[C@H]2[C@H](CCN2S(=O)(=O)c2ccccc2OC)[C@@H](CO)N3)c1 | -2.1 | nt | 1.0 | nt | nt
SMILES | F508del corr | Vif imaging | FGF22 binding-1 | FGF22 binding-2 | SYPRO no-protein | others
O=C(COC(=O)c1n[nH]c2ccccc12)Nc1ccc([N+](=O)[O-])cc1 | nt | -0.1 | nt | nt | nt
N#C/C(=C(/O)c1ccc([N+](=O)[O-])s1)c1nc2ccccc2[nH]1 | 3.6 | -6.0 | 0.3 | nt | nt
Cc1nnc(N2C(=O)c3cccc4c([N+](=O)[O-])ccc(c34)C2=O)s1 | ? | 16.3 | 0.0 | nt | nt
O=C(Nc1cccc(S(=O)(=O)N2CCCCC2)c1)C1=NN(c2ccccc2)C(=O)CC1 | -0.3 | -2.1 | 1.9* | -0.096 | i
O=[N+]([O-])c1ccc(-c2nnc(CNC3CCCC3)o2)cc1 | -3.3 | 2.9 | 0.5 | nt | nt
CC(C)C#Cc1cnc2c(c1)C(=O)N([C@@H](C)CO)C[C@@H](C)[C@H](CN(C)C(=O)c1cnccn1)O2 | 2.3 | nt | 1.3* | 0.028 | i
Cc1cc(C)c(C)c(S(=O)(=O)Nc2ccccc2C(=O)O)c1C | 2.8 | -3.9 | 1.4* | 0.149 | i
CCC(C)NS(=O)(=O)c1ccc(S(=O)(=O)N2CC=C(c3ccc(F)cc3)CC2)cc1 (configuration not stated) | nt | -0.6 | 13.6* | 0.134 | i
CCOc1ccc(C2=Nn3c(nnc3-c3ccccc3OC)SC2)cc1 | nt | 12.1 | nt | nt | nt
Cc1c(NC(=O)c2cc3ccccc3o2)c(=O)n(-c2ccccc2)n1C | nt | 0.7 | nt | nt | nt
C/C(=N\NS(=O)(=O)c1ccc(C)c([N+](=O)[O-])c1)c1cc2ccccc2o1 | nt | -1.2 | nt | nt | nt
COCC(=O)N1CC[C@@H]2[C@H](CO)Nc3ccc(C#Cc4cccc(F)c4)cc3[C@@H]21 | 0.4 | nt | -0.3 | nt | nt
COc1cccc(-c2ccc3c(c2)[C@@H]2[C@@H](CCN2S(=O)(=O)c2ccccc2OC)[C@H](CO)N3C)c1 | 1.9 | nt | 0.5 | nt | nt
CCC(=O)Nc1ccc2c(c1)C(=O)N(C)[C@@H]1CC[C@@H](CC(=O)NCCCN(C)C)O[C@@H]1CO2 | -0.2 | nt | -0.2 | nt | nt
Cc1nn(CCOc2ccccc2Cl)c(C)c1[N+](=O)[O-] | -1.1 | 6.8 | 1.7* | -0.008 | i
O=C(NC(=S)NNC(=O)c1ccccc1F)c1cccnc1 | nt | -2.6 | 0.0 | nt | nt
CNC[C@H]1Oc2ccc(NC(=O)Cc3cn(C)c4ccccc34)cc2C(=O)N([C@H](C)CO)C[C@H]1C | 1.2 | nt | 3.7* | nt | i
COc1cccc2sc(NNC(=O)C3COc4ccccc4O3)nc12 (configuration not stated) | -1.9 | -3.8 | 17.4* | 0.218 | i
C[C@@H]1CN([C@H](C)CO)S(=O)(=O)c2ccc(C3=CCCC3)cc2O[C@H]1CN(C)C(=O)c1ccncc1 | -1.3 | nt | 0.1 | nt | nt
Nc1nonc1-c1nc2ccccc2n1CC(=O)Nc1ccccc1 | 3.7 | 5.3 | 0.1 | nt | nt
COc1ccc2c3c([nH]c2c1)[C@@H](CO)N(Cc1nccs1)CC31CCN(C(=O)C2CCC2)CC1 | -1.1 | nt | -0.2 | nt | nt
